Calls of active or inactive are those of the source. The rule behind the calls is not given here.
Each compound was assayed against Pantothenate synthetase (Mycobacterium tuberculosis (strain ATCC 25618 / H37Rv)) (UniProt P9WIL5) (assay: Recombinant Mtb pantothenate synthetase (PanC) inhibitors, coupled enzyme, confirmatory (AID 375;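 note: 0% = full reaction with vehicle and 100% = no enzyme background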)). Details: coupled enzyme assay; at 10 µM, active compounds read high.
Chain of Pantothenate synthetase (Mycobacterium tuberculosis (strain ATCC 25618 / H37Rv)) (P9WIL5 whole entry, looked up): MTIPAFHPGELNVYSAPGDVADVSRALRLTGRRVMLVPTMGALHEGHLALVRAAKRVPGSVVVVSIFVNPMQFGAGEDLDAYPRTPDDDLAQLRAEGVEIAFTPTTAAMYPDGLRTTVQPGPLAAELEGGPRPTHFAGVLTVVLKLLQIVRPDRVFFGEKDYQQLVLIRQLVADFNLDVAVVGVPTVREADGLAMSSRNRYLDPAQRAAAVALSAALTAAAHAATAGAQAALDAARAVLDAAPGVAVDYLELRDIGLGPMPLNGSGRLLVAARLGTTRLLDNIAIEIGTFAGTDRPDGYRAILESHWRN

Compound	inhibition
COc1cc(/C=N/n2c(C)nnc2C)cc(OC)c1OC	4% (inactive)
C=CCOC(=O)COc1ccc2c(C)c(C)c(=O)oc2c1C	0% (inactive)
CCC(Oc1ccccc1)C(=O)Nc1ccccc1OC (centres undefined)	0% (inactive)
CCC1SC2=NC(C)=C(C(=O)OC)C(c3ccc(C)cc3)N2C1=O (centres undefined)	7% (inactive)
CC(N)C12CC3CC(C1)CC(C(C)N)(C3)C2 (centres undefined)	0% (inactive)
NC(=O)COC(=O)c1ccc(S(=O)(=O)N2CCCCCC2)cc1	0% (inactive)
CCOC(=O)c1c(C(F)(F)C(F)(F)C(F)(F)C(F)(F)F)n[nH]c1C	8% (inactive)
N#Cc1ccc(COC(=O)Cn2nnc(-c3ccccc3)n2)cc1	0% (inactive)
N#Cc1c(-c2ccccc2)nc(N2CCCCCC2)[nH]c1=O	0% (inactive)
CNC(=O)CSc1nnc(-c2cc(C)cc(C)c2)o1	7% (inactive)
Cc1nn(C)cc1C1C2=C(CC(C)(C)CC2=O)OC2=C1C(=O)CC(C)(C)C2	0% (inactive)
COc1cc(-c2nnc(SCC(=O)c3cc(C)n(CC4CCCO4)c3C)o2)cc(OC)c1OC (centres undefined)	0% (inactive)
Cc1ccc(-c2cc(C(F)F)nc(N3CCC(C)CC3)n2)cc1	6% (inactive)
CCOc1ccc(NC2c3ccccc3C(=O)N2Cc2ccco2)cc1 (centres undefined)	1% (inactive)
O=C(CC1CCCCC1)NCc1ccccn1	0% (inactive)
CC(C(N)=O)N1C(=O)C2C3C=CC(C3)C2C1=O (centres undefined)	2% (inactive)
Cc1c(NS(=O)(=O)c2ccc3c(c2)n(C)c(=O)n3C)c(=O)n(-c2ccccc2)n1C	2% (inactive)
O=C(Nc1ccc2nn(-c3ccccc3)nc2c1)c1ccc(Br)o1	0% (inactive)
O=C(Nc1cccc2ccccc12)N1CCN(c2ccccc2)CC1	3% (inactive)
CCC(=O)N1CCc2cc(S(=O)(=O)CCC(=O)Nc3ccc(C)c(F)c3)ccc21	0% (inactive)

Compound	inhibition
CCCc1cc(=O)n2[nH]c(-c3ccc(Br)cc3)cc2n1	0% (inactive)
O=C(Cn1c(=O)oc2ccccc21)N1CCN(c2ccccc2)CC1	0% (inactive)
CN(C)S(=O)(=O)c1ccc(S(=O)(=O)N(Cc2ccco2)Cc2ccccc2Cl)cc1	3% (inactive)
Cc1ccccc1-c1noc(N)c1C#N	0% (inactive)
CCc1cc2c(=O)c(-c3cscn3)coc2cc1O	0% (inactive)
Cc1ccc(-n2nc(C)c3cc(C(=O)O)sc32)cc1	0% (inactive)
Cn1c(-n2c(-c3ccco3)nc3ccccc3c2=O)nc2ccccc21	2% (inactive)
CCCCc1ccc(NC(=O)N[C@H](C(=O)O)C(C)C)cc1	1% (inactive)
CC1CCc2nc(NC(=O)CN3CCN(Cc4ccc5c(c4)OCO5)CC3)sc2C1 (centres undefined)	0% (inactive)
O=C(CCNC(=O)Cn1ccc2ccccc2c1=O)NCCN1CCN(c2ccccc2F)CC1	0% (inactive)
Cc1cc(OCC(=O)NCCO)cc(C)c1Cl	3% (inactive)
O=P(O)(O)C(O)C(F)(F)C(F)(F)C(F)(F)C(F)F (centres undefined)	0% (inactive)
CC(C(=O)NC(=O)NC1CCCCC1)N1CCN(c2ccccn2)CC1 (centres undefined)	0% (inactive)
CCOC(=O)N1CCN(Cc2nc3c(c(=O)n(C)c(=O)n3C)n2Cc2ccccc2)CC1	0% (inactive)
OC(CCCN1CCC(O)(c2ccc(Cl)cc2)CC1)c1ccc(F)cc1 (centres undefined)	5% (inactive)
CC[C@H](C)C(=O)O[C@H]1C[C@@H](C)C=C2C=C[C@H](C)[C@H](CC[C@@H]3C[C@@H](O)CC(=O)O3)[C@H]21	5% (inactive)
COc1ccc2cc(CN(Cc3ccco3)C(c3nnnn3C3CCCCC3)C(C)C)c(=O)[nH]c2c1 (centres undefined)	5% (inactive)
Cn1c(C(=O)NCCN2CCN(c3ccccc3F)CC2)cc2c(=O)n(C)c3ccccc3c21	7% (inactive)
CCc1n[nH]c2c1C(=O)CC(C)(C)C2	2% (inactive)

From PubChem BioAssay
